Screens (PubChem BioAssay)
TLR9-MyD88 block = inhibitors of human TLR9-MyD88 binding; CHO BLA complementation TLR9-MyD88, CCF4 FRET ratio; 340,000 compounds, 0.21% hits; inhibition, % at 4.98 µM; AID 504734;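 active = inhibition above the mean over all tested compounds plus 3 SD, cut at about 21% in these data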;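 also: 0% = DMSO only wells and 100% = clavulanate BLA inhibitor control wells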
B2AR ag = activates human beta-2 adrenergic receptor causing internalization | response, % (test concentration not listed) | Am2.2-beta2AR cells, FAP receptor internalization, flow cytometry | P07550 | AID 504454 | 340,000 compounds, 0.43% hits;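 active = response above a set limit, near 3 SD of response in nonfluorescent compounds, cut at about 42% in these data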
ABHD5-PLIN5 inh = ABHD5-PLIN5 protein interaction inhibition. Q00G26+Q8WTS1. Split G. princeps luciferase complementation, luminescence, 4 h. inhibition, % at 4 µM. 360,000 compounds, 0.78% hits;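 active = inhibition above the mean inhibition across every tested compound plus 3 SD, cut at about 22% in these data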;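 also: 0% = DMSO only wells and the 100% control is not disclosed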
TLR4 MyD88 comp = inhibitors of human TLR4-MyD88 binding; O00206+Q99836; inhibition, % at 8.4 µM; AID 861; 200,000 compounds, 0.18% hits; HeLa CL3-4 TLR4/MyD88 BLA complementation, FRET ratio; in the data active = inhibition above about 25%;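 also: 0% = vehicle and 100% = reference inhibitor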
Exocytosis inh = lytic granule exocytosis inhibition. TALL-104 LAMP-1 surface exposure, flow cytometry; cells stimulated with thapsigargin and PMA. inhibition, % at 10 µM. 360,000 compounds, 0.66% hits. AID 651702;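 active = inhibition above about 55%, limit read from the data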
NOD2 RIPK2 PPI = NOD2-RIPK2 protein interaction inhibition. O43353. CHO BLA complementation NOD2-RIPK2, CCF4 ratio. inhibition, % at 4.98 µM. 360,000 compounds, 0.38% hits. AID 624267; in the data active = inhibition above about 21%;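 also: 0% = vehicle only and 100% = reference blocker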
Target sequence (O43353 whole entry, looked up): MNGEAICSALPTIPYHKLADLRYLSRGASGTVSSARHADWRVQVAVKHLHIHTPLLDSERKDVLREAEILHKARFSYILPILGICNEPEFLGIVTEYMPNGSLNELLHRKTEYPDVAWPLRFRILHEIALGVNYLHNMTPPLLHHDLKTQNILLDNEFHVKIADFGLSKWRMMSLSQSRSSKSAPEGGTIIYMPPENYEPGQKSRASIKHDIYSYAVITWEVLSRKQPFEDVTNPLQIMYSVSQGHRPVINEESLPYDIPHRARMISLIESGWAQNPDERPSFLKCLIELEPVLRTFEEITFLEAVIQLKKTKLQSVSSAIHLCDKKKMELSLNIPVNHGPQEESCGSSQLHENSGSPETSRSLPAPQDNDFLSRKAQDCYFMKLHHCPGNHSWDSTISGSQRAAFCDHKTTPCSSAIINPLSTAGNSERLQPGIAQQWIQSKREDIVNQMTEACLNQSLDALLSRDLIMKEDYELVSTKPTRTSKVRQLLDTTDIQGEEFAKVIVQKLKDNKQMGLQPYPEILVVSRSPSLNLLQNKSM
NOD2-RIPK2 conf = NOD2-RIPK2 interaction inhibition confirmed; CHO cells, NOD2-RIPK2 BLA complementation, CCF4 FRET; shares compounds with NOD2 RIPK2 PPI; inhibition, % at 4.98 µM; AID 624370; 1,200 compounds, 70% hits;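 active = mean inhibition across replicates above a set limit taken from the earlier primary screen, cut at about 21% in these data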;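 also: 0% = DMSO-only wells and the high end = clavulanate BLA-blocked wells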
BLA counter = counter-screen for NOD2-RIPK2 interaction inhibitors: BLA reporter; inhibition, % at 4.98 µM; 1,200 compounds, 57% hits; shares compounds with NOD2 RIPK2 PPI; AID 624371; CHO BLA reporter, CCF4 FRET ratio, counterscreen;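 active = mean inhibition above the low-control mean inhibition plus three low-control SD, cut at about 11% in these data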;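 also: 0% = DMSO only wells and 100% = clavulanate high control wells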
* hit, by the source's call; u = inconclusive; x = not tested or not shown; ! = not active in a repeat. Only some compounds are listed: those with a hit (about 2% of all), similar ones and a draw of the others.

SMILES | TLR9-MyD88 block | B2AR ag | ABHD5-PLIN5 inh | TLR4 MyD88 comp | Exocytosis inh | NOD2 RIPK2 PPI | NOD2-RIPK2 conf | BLA counter
CCCS(=O)(=O)NC(=O)C1(C)CCN(C(=O)c2ccnc(Cl)c2)C1 (configuration not stated) | x | x | 0 | x | 2 | 9 | x | x
O=C(Nc1ccccc1)Nc1sccc1-c1nc2ccccc2s1 | x | 26 | -12 | x | 1 | -8 | x | x
Cc1ccc(S(=O)(=O)N2C[C@H]3C(=O)C[C@@H]4C(=O)N(c5ccccc5)C(=O)[C@@H]4[C@@H]3C[C@H]2c2cccc(Cl)c2)cc1 | x | x | 0 | x | -5 | -12 | x | x
CCOc1cc(S(=O)(=O)N2CCN(CC)CC2)ccc1Cl | -11 | -20 | -2 | -1 | -2 | 1 | x | x
CCCCNc1c(-c2ccc(-c3cccc(Cl)c3)cc2)nc2ccccn12 | 12 | 1 | -7 | x | 8 | 22*! | 16 | 16*
CN(C(=O)c1cccc(NC(=O)Cc2cccc(NC(=O)C3CCCN(C(=O)C4CCCCC4)C3)c2)c1)C1CC1 (configuration not stated) | -7 | -3 | 4 | x | 8 | -13 | x | x
CCCCNC(=S)Nc1ccc(-c2nc3ccc(C)cc3s2)cc1 | -9 | 2 | -4 | -6 | -2 | 23* | -1 | -3
Cc1nc(Nc2ccc(Cl)c(Cl)c2)sc1C(/C=C/c1ccc2c(c1)OCO2)=NNc1ccc([N+](=O)[O-])cc1[N+](=O)[O-] | -8 | -119 | -10 | x | 6 | 2 | x | x
Cc1cc(C)c(NC(=O)C2CCN(c3cnccn3)CC2)c(C)c1 | -11 | 4 | -1 | 0 | 0 | 28* | -8 | -2
O=C(Cc1cccc2ccccc12)N1CCCc2ccccc21 | 0 | -8 | -3 | 10 | -1 | 24* | 11 | 6
COc1ccc(NC(=O)C(C2CC2)n2c(=O)c(-c3cc4ccccc4[nH]3)nc3ccccc32)cc1 (configuration not stated) | x | x | -11 | x | -3 | 46* | 40* | 67*
CCCCC[C@H](C)N1C[C@@H](COCc2ccccc2)Oc2cc(N3CCC[C@H]3C(N)=O)ccc2S1(=O)=O | x | x | 13 | x | -3 | -5 | x | x
C[C@@H](CO)NC(=O)c1[nH]cnc1C(=O)Nc1cccc(Cl)c1 | 16 | x | 0 | x | 3 | -3 | x | x
O=C(NCCc1ccc(C(F)(F)F)cc1)C1CC(=O)N(Cc2ccccc2)C1 (configuration not stated) | -6 | 0 | 3 | x | 2 | -6 | x | x
CCCCCNC(=O)C(C1CC1)n1c(=O)c(-c2cc3ccccc3[nH]2)nc2ccccc21 (configuration not stated) | x | x | -10 | x | 10 | 45* | 37* | 64*
O=[N+]([O-])c1ccc2nc(NN=Cc3ccc(O)cc3)sc2c1 | 8 | 17 | 4 | x | 2 | 23* | 25* | 32*
CC(C)c1cccc(-c2ccc3c(c2)S(=O)(=O)c2cccc(C(=O)NCc4ccccc4)c2C3=O)c1 | 3 | 5 | 4 | x | -17 | -6 | x | x
Cc1cccc(C)c1NC(=O)C(c1ccccc1F)n1c(=O)c(-c2cc3ccccc3[nH]2)nc2ccccc21 (configuration not stated) | x | x | 3 | x | 1 | 50* | 46* | 68*
COc1cc(C(C)=O)ccc1OCC(=O)N1CCC(Cc2ccccc2)CC1 | 4 | x | 1 | x | u | 0 | x | x
O=[N+]([O-])c1ccccc1N/N=C/c1c[nH]c2ccccc12 | -6 | 2 | 11 | -16 | -2 | -7 | x | x
O=C(NC1CCCCC1)c1cnn2c(C(F)(F)F)cc(-c3ccco3)nc12 | -3 | 1 | -6 | -9 | -2 | 24* | 12 | 3
CCOc1ccc(-c2cc(N)n(S(=O)(=O)c3cccc4nsnc34)n2)cc1 | -1 | -3 | 1 | x | u | 22* | -5 | -5
Cc1ncc(CN2CCCC(C(=O)Nc3ccc(-c4ccco4)cc3)C2)n1C (configuration not stated) | 3 | 4 | 12 | x | 9 | -5 | x | x
CNC[C@@H](CC1CCCCC1)NC[C@H](CC(C)C)NCCc1cccc(C(F)(F)F)c1 | -5 | 43* | 17 | x | 0 | 21* | 28* | 6
CC(C)(C)OC(=O)C[C@H]1C/C=C\C[C@H](CC(=O)N(CCO)Cc2ccccc2)C(=O)N2CCC[C@H]2COC1=O | 4 | -4 | -4 | x | -9 | -13 | x | x
SMILES | TLR9-MyD88 block | B2AR ag | ABHD5-PLIN5 inh | TLR4 MyD88 comp | Exocytosis inh | NOD2 RIPK2 PPI | NOD2-RIPK2 conf | BLA counter
O=C(NCc1ccc(F)cc1F)[C@@H]1CCCN1C(=O)[C@@H]1CCCN1C(=O)c1ccccc1 | x | x | 6 | x | -4 | -9 | x | x
COc1ccc([N+](=O)[O-])c(S(=O)(=O)c2ccc(Cl)cc2)n1 | -3 | 41 | 39* | x | 10 | 21* | 48* | -11
Cc1ccnc(NC(=O)CCC(=O)N(CC(=O)NCc2ccccc2)c2ccc3c(c2)OCO3)c1 | -3 | -10 | 7 | 2 | 1 | 32* | -6 | -5
C(=C\c1ccccc1)/CN1CCN(C(c2cccc3ccccc23)c2nnnn2C2CCCC2)CC1 (configuration not stated) | x | x | 8 | x | 2 | -3 | x | x
O=C(NC1CCCCC1)C(c1ccnc2ccccc12)n1c(=O)c(-c2cc3ccccc3[nH]2)nc2ccccc21 (configuration not stated) | x | x | -9 | x | 10 | 51* | 50* | 67*
CN1CCN(C2CC(=O)N(c3ccc4c(c3)OCCO4)C2=O)CC1 (configuration not stated) | -6 | -4 | 3 | -4 | 1 | 24* | -1 | -2
CC1CC(C)C(=NNC(N)=O)C(C(O)CC2CCC(=O)NC2=O)C1 (configuration not stated) | -5 | -7 | -1 | x | 5 | 25* | 2 | 0
O=C1/C(=C/c2ccccn2)COc2ccccc21 | 3 | 24 | 8 | 23 | 3 | -10 | x | x
Cc1ccc(N2CCN(C(=O)C(=O)c3cccc([N+](=O)[O-])c3)CC2)cc1 | x | x | -3 | x | -4 | -6 | x | x
FC(F)(F)c1cnc2c(c1)Nc1ccccc1S2 | 10 | 3 | -8 | -2 | 0 | 22* | 9 | 5
CC(=O)Nc1nonc1-c1nc2ccccc2n1CCC(C)C | -7 | -5 | -4 | -3 | 9 | -3 | x | x
CN(CC(=O)Nc1ccc(F)c(F)c1F)C(=O)CCN1C(=O)C2CC=CCC2C1=O (configuration not stated) | -7 | x | 3 | x | -5 | 1 | x | x
CN(C)c1ccc(/C=C2\SC(=O)N(CCc3nnc(N)s3)C2=O)cc1 | 5 | -11 | 12 | x | 4 | 24* | 22* | 13*
O=C(Nc1ccc(F)cc1)C(CCc1ccccc1)N1CCN(c2cccc(C(F)(F)F)n2)CC1 (configuration not stated) | x | x | -15 | x | 4 | -5 | x | x
CC(C)C[C@@H](CN1CCC[C@H]1CN1C(=O)C(=O)NC[C@@H]1Cc1ccccc1)N1C[C@H](Cc2ccccc2)N(CC2CCCCCC2)C(=O)C1=O | x | x | 9 | x | 4 | 0 | x | x
CC(Oc1ccc(Br)cc1)C(=O)N1CCN(c2ccccn2)CC1 (configuration not stated) | 5 | -5 | -3 | x | 4 | -7 | x | x
